Laboratory results reported in PubChem BioAssay (NCATS).
Results filed as inconclusive are left out. Calls of active or inactive are those of the source. The call rests on the fitted dose curve; in most records, active means well fitted curve in the direction sought with a large enough effect; inconclusive means small, poorly fitted or top-dose-only effect, or another doubt; inactive means no such curve, though single readings can be large; an effect the other way counts as inactive or inconclusive.

Key:
[1] = SDT Cancer Cell Toxicity qHTS against the NCATS CANVASS Library (AID 1347365)
In short: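 Canine SDT glioma cell toxicity was scored by ATP-dependent luminescence after a 72 hr incubation with an 11-point compound series.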

[2] = KB-3-1 Cancer Cell Toxicity qHTS against the NCATS CANVASS Library (AID 1347366); details: KB-3-1 viability, CellTiter-Glo luminescence, 72 h; at 46.1 µM (top of the series)
In short: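 Luminescence from CellTiter-Glo (10 min, room temperature) measured KB-3-1 viability after 72 hr compound exposure at 37C. Cells were seeded at 500/well and tested in an 11-point series.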

[3] = qHTS for ATAD5 Agonist screened against the NCATS CANVASS Library (AID 1347367)
In short: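 HEK293T-ATAD5 luc reporter; 2000 cells/well; 5hr settle; cpd 11-pt qHTS; 16hr 37C 5% CO2 dark; viability by CellTiter-Fluor (AFC fluorescence); then luciferase luminescence, 30min RT.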

[4] = G06 Cancer Cell Toxicity qHTS against the NCATS CANVASS Library (AID 1347368)
In short: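 Quantitative HTS in G06 cells (dog glioma): 72 hr treatment, 11 concentrations, then ATP-based luminescent viability readout; bortezomib 0.1 nM–4.6 uM final as reference.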

[5] = MCF7 Cancer Cell Toxicity qHTS against the NCATS CANVASS Library (AID 1347369); details: MCF7 viability, ATP luminescence (CellTiter-Glo), 72 h; at 46 µM (top of the series)
In short: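 Cells seeded at 500/well, then compound pinned. Plates incubated 72 hr at 37C, 5% CO2. CellTiterGlo added; luminescence read.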

[6] = qHTS for ATAD5 Antagonist screened against the NCATS CANVASS Library (AID 1347370)
In short: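 HEK293T-ATAD5 luc reporter, 2000 cells/well; 5hr attach; cpd + 10 uM 5-FUrd; 16hr 37C, 5% CO2. Readouts: CellTiter-Fluor fluorescence (1hr), then Amplite luciferase luminescence (30min RT).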

[7] = J3T Cancer Cell Toxicity qHTS against the NCATS CANVASS Library (AID 1347371)
In short: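 ATP-based cytotoxicity in canine J3T cells: 72 hr exposure at 37C, 11-point titration, CellTiterGlo luminescent detection.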

[8] = molecular target: Nuclear receptor subfamily 1 group I member 3 (Homo sapiens) (UniProt Q14994); test: qHTS for Constitutive Androstane Receptor (CAR) Antagonist screened against the NCATS CANVASS Library (AID 1347372)
Sequence of Nuclear receptor subfamily 1 group I member 3 (Homo sapiens) (Q14994 whole entry, looked up): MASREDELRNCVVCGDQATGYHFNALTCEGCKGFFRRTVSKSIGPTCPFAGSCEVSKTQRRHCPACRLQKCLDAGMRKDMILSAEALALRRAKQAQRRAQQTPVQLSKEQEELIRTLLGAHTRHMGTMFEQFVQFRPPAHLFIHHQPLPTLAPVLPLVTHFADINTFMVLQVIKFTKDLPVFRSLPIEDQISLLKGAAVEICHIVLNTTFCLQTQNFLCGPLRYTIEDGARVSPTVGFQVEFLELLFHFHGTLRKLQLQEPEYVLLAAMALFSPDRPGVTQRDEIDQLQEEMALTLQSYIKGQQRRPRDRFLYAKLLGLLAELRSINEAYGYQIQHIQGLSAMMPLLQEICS
In short: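 Cells were seeded and left 4hr to attach, then received compound at 11 concentrations and 50 nM CITCO. Following 24hr incubation, fluorescence viability and luciferase luminescence were read sequentially.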

[9] = molecular target: Nuclear receptor subfamily 1 group I member 3 (Homo sapiens) (UniProt Q14994); test: qHTS for Constitutive Androstane Receptor (CAR) Agonist screened against the NCATS CANVASS Library (AID 1347373)
In short: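 In an 11-point concentration series, compounds were incubated 24hr with HepG2 cells carrying hCAR and a CYP2B6-2.2kb reporter, with PK11195 at 1.5uM final. A CellTiter-Fluor viability read preceded the ONE-Glo luminescence read.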

[10] = qHTS for Hypoxia signaling pathway (HIF-1) antagonists against the NCATS CANVASS Library (AID 1347374)
In short: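 Beta-lactamase reporter under HRE control in ME-180 cells; CoCl2 stimulus (60 uM solution as added), compounds 11-pt qHTS, 17 h 37C. CCF4 dye 2 h RT, 460/530 nm emission. CellTiter-Glo viability in same wells.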

[11] = qHTS for Hypoxia signaling pathway (HIF-1) agonists against the NCATS CANVASS Library (AID 1347375)
In short: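 An HRE-beta-lactamase ME-180 line is exposed for 17 h to an 11-point compound series, then read by CCF4-AM FRET. Cytotoxicity is measured in parallel in the same wells with CellTiter-Glo, and autofluorescence is checked separately.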

[12] = 10-beta competent E. coli microbial cell viability qHTS against the NCATS CANVASS Library (AID 1347376)
In short: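 Overnight 37C exposure of 10-beta E. coli (0.2 OD) to an 11-point concentration series; ATP-based luminescence after 20 min room-temperature reagent incubation; daunomycin as control.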

[13] = DH5-alpha competent E. coli microbial cell viability qHTS against the NCATS CANVASS Library (AID 1347377)
In short: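 Overnight incubation at 37C, 5% CO2 of E. coli DH5-alpha (diluted to 0.2 OD) with compounds precedes BacTiter-Glo addition. Luminescence, acquired after 20 min at room temperature, reflects viable-cell ATP.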

[14] = qHTS for H2AX Agonists against the NCATS CANVASS Library (AID 1347378)
In short: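 CHO-K1, 1000 cells/well, o/n 37C; cpd several conc, 3 hr 37C, 0.76% DMSO; lyse 30 min RT; cryptate anti-pH2AX(S139) + d2 anti-H2AX, 24 hr RT; HTRF 665/620.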

[15] = qHTS for Inflammasome Signaling Inhibitors: IL-1-beta AlphaLISA screen against the NCATS CANVASS Library (AID 1347379)
In short: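 THP-1, 1 hr compound pre-incubation, then LPS 250 ng/mL + ATP 1.25 mM (final); 16 hr total with compound; IL-1B AlphaLISA, ex 680/em 615 nm; 11-point qHTS, up to 57.5 uM final.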

[16] = qHTS for Antimalaria activity screened against the NCATS CANVASS Library (AID 1347380)
In short: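 Measures proliferation or cytotoxicity against Dd2 blood stages in 72 h cultures, 11-point qHTS dosing, with SYBR Green fluorescence as read-out; dihydroartemisinin titration served as control.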

[17] = Inflammasome Signaling qHTS Counterscreen: IL-1-beta AlphaLISA counterscreen against the NCATS CANVASS Library (AID 1347381)
In short: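 Here, no cellular stimulation occurs; compounds in an 11-point series meet 4 pg purified IL-1-beta directly. Bead-based AlphaLISA detection follows (1 h acceptor/antibody, then 30 min donor, dark, room temperature), with excitation at 680 nm.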

[18] = Cytotoxicity qHTS for assessment of Hepg2 cells membrane integrity screened against the NCATS CANVASS Library (AID 1347387)
In short: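 Membrane damage in HepG2 monolayers was estimated from released LDH, measured with CytoTox-ONE (ex 560/em 590 nm), after 5 hr treatment across 0.59 nM - 46 uM final.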

[19] = qHTS assay for small molecule disruptors of mitochondrial membrane potential screened against the NCATS CANVASS Library (AID 1347389)
In short: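 Cells (HepG2) seeded the day before received compound or DMSO for 1 hr, then Mito-MPS dye for 30 min at 37C; emission at 590 nm over 535 nm gave the polarization signal.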

[20] = Secretion counterscreen for inhibitors of the SERCaMP assay screened against the NCATS CANVASS Library (AID 1347390)
In short: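 SH-SY5Y-GLuc STOP cells; 4 h attach; cpds 0.001 - 77 uM (qHTS, 11 pts), 20 h 37C/5% CO2; coelenterazine in glow buffer; luminescence, 5 s exposure.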

Measured: outcome

CN(C)CCc1c[nH]c2ccccc12
inactive: all assays above
